From PubChem BioAssay (NCI)
Compounds without any hit were thinned out: in the full panel of roughly 83,000, 20% have a hit.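 Cells were grown in 96-well plates and exposed to the test compound at a single concentration for 48 hours; results are reported as percent growth, with values below 10 considered active.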 Calls of active or inactive are those of the source.

Columns and labels:
Test in all cases: NCI-60 one-dose screen, 48 h (100 = growth as untreated, 0 = no growth, -100 = all killed)
Conditions in all cases: 10 µM unless noted
T-47D breast = test system: T-47D breast
BT-549 breast = test system: BT-549 breast
MDA-MB-435 melanoma = test system: MDA-MB-435 melanoma
SW-620 colon = test system: SW-620 colon
MCF7 breast = test system: MCF7 breast
HCT-116 colon = test system: HCT-116 colon
HCC-2998 colon = test system: HCC-2998 colon
KM12 colon = test system: KM12 colon

Measured: growth

Cc1ccc2c(/C=C/C(=O)c3cc(CN4CCOCC4)c(O)c4nc(C)ccc34)cc(CN3CCOCC3)c(O)c2n1
active: T-47D breast 9.26% | MDA-MB-435 melanoma -62.6% | SW-620 colon 1.06% | MCF7 breast 4.69% | HCT-116 colon -22.9% | KM12 colon -59.3%
inactive: BT-549 breast 12.8% | HCC-2998 colon 22.7%

C=C(c1ccc(C(=O)O)c(F)c1)c1cc2c(cc1C)C(C)(C)CCC2(C)C
inactive: T-47D breast 78.5% | BT-549 breast 91.7% | MDA-MB-435 melanoma 89.3% | SW-620 colon 97.6% | MCF7 breast 62.1% | HCT-116 colon 79.5% | HCC-2998 colon 89.9% | KM12 colon 69.2%

O=C(c1c[nH]c2ccccc12)c1n[nH]c(=S)n1-c1ccc([N+](=O)[O-])cc1
inactive: T-47D breast 40.4% | BT-549 breast 117% | MDA-MB-435 melanoma 104% | SW-620 colon 100% | MCF7 breast 63.3% | HCT-116 colon 90.3% | HCC-2998 colon 58.5% | KM12 colon 67.4%

C=CCn1cc(-c2nc3ccccc3s2)c2cc(-c3ccc4c5c(cccc35)C(=O)N(CCO)C4=O)ccc21
inactive: T-47D breast 78.1% | BT-549 breast 99.4% | MDA-MB-435 melanoma 109% | SW-620 colon 98.9% | MCF7 breast 80.2% | HCT-116 colon 96.7% | HCC-2998 colon 101% | KM12 colon 105%

Cn1cc(-c2nonc2-c2c[nH]c3ccccc23)c2cc(Br)ccc21
inactive: T-47D breast 14.5% | BT-549 breast 47.1% | SW-620 colon 23.9% | MCF7 breast 19.6% | HCT-116 colon 25.6% | HCC-2998 colon 43.4% | KM12 colon 17.7%
active: MDA-MB-435 melanoma 2.49%

O=C(/C=C/c1ccccc1Cl)c1cccc(OCCCCOc2cccc(C(=O)/C=C/c3ccccc3Cl)c2)c1
inactive: T-47D breast 91.2% | BT-549 breast 116% | MDA-MB-435 melanoma 106% | SW-620 colon 99% | MCF7 breast 51.7% | HCT-116 colon 50.1% | HCC-2998 colon 104% | KM12 colon 101%

Cc1nc2ccccc2c(/C=C/c2ccc(F)cc2)c1C(=O)/C=C/c1ccccc1
inactive: T-47D breast 10.9% | BT-549 breast 30.7% | MCF7 breast 11.4% | HCC-2998 colon 22% | KM12 colon 11.9%
active: MDA-MB-435 melanoma -9.7% | SW-620 colon -1.98% | HCT-116 colon -69.9%

O=C(C1=Cc2cc3ccccc3n2Cc2cnnn21)c1ccc(F)cc1
inactive: T-47D breast 95% | BT-549 breast 94.9% | MDA-MB-435 melanoma 97.5% | SW-620 colon 108% | MCF7 breast 94% | HCT-116 colon 97.9% | HCC-2998 colon 110% | KM12 colon 90.8%

C=CCN=c1sc(-c2ccc3ccccc3c2)cn1NC(=O)c1cc2ccc1CCc1ccc(cc1)CC2
inactive: T-47D breast 20.8% | BT-549 breast 53.9% | MDA-MB-435 melanoma 67.5% | SW-620 colon 72.9% | MCF7 breast 35.9% | HCT-116 colon 27.1% | HCC-2998 colon 89.1% | KM12 colon 56.6%

C[N+]1=C(/C=C/c2ccccc2Cl)C(C)(C)c2ccccc21
inactive: T-47D breast 86.4% | BT-549 breast 109% | MDA-MB-435 melanoma 100% | SW-620 colon 92.4% | MCF7 breast 94.7% | HCT-116 colon 90.8% | HCC-2998 colon 103% | KM12 colon 96.6%

CC(C)c1ccc2c(c1)CC[C@H]1[C@](C)(C(=O)OCC#CCN3CCCC3)CCC[C@]21C
inactive: T-47D breast 63.4% | BT-549 breast 93.4% | MDA-MB-435 melanoma 82.9% | SW-620 colon 84.6% | MCF7 breast 73.9% | HCT-116 colon 48.5% | HCC-2998 colon 86.9% | KM12 colon 81.4%

COc1ccc(CN2C(=O)OC(C)(COC(C)=O)C2=O)cc1 (configuration not stated)
inactive: T-47D breast 91.9% | BT-549 breast 107% | MDA-MB-435 melanoma 107% | SW-620 colon 107% | MCF7 breast 96.3% | HCT-116 colon 93.5% | HCC-2998 colon 100% | KM12 colon 112%

C/C=C1/CN(CCCCC)CC[C@H]1C(=O)c1cc2ccccc2[nH]1
inactive: T-47D breast 82.6% | BT-549 breast 97.4% | MDA-MB-435 melanoma 97.8% | SW-620 colon 87% | MCF7 breast 89.3% | HCT-116 colon 66.5% | HCC-2998 colon 101% | KM12 colon 109%

Cc1cc(=O)oc2cc(Oc3nc(Br)cn4c(Br)cnc34)ccc12
inactive: T-47D breast 53.7% | BT-549 breast 92.2% | MDA-MB-435 melanoma 87.2% | SW-620 colon 116% | MCF7 breast 22.2% | HCT-116 colon 55.5% | HCC-2998 colon 105% | KM12 colon 78.9%

COc1cc(/C=C/C(=O)c2cccc(-n3cc(-c4ccc(Cl)cc4)[nH]c3=O)c2)ccc1O
active: MCF7 breast 9.8% | KM12 colon 6.79%
inactive: T-47D breast 62.2% | BT-549 breast 26.3% | MDA-MB-435 melanoma 21.4% | SW-620 colon 16% | HCT-116 colon 21.5% | HCC-2998 colon 66.8%

Fc1cccc(CNc2c3ccccc3nc3ccccc23)c1
active: MCF7 breast 7.9%
inactive: T-47D breast 42.7% | BT-549 breast 77.1% | MDA-MB-435 melanoma 48.9% | SW-620 colon 22% | HCT-116 colon 13.4% | HCC-2998 colon 29.9% | KM12 colon 48.6%

COc1ccc2c(c1)CC[C@@H]1[C@@H]2CC[C@]2(C)c3c(cc(C#N)c4c3sc3ccccc34)C[C@@H]12
inactive: T-47D breast 102% | BT-549 breast 114% | MDA-MB-435 melanoma 105% | SW-620 colon 99.5% | MCF7 breast 106% | HCT-116 colon 108% | HCC-2998 colon 92.7% | KM12 colon 109%

CS(=O)(=O)Nc1cc(-c2ccc3ncnc(Nc4ccc(OCc5ccccn5)c(Cl)c4)c3c2)cnc1Cl
active: T-47D breast -25.3% | BT-549 breast -3.21% | MDA-MB-435 melanoma 7.34% | SW-620 colon 5.12% | MCF7 breast 4.74% | HCT-116 colon 9.28% | HCC-2998 colon 3.04% | KM12 colon -5.09%

COc1cc(Cc2cc(-c3ccccc3)nn(Cc3ccccc3)c2=O)cc(OC)c1OC
active: T-47D breast 6.19%
inactive: BT-549 breast 53.8% | MDA-MB-435 melanoma 44.9% | SW-620 colon 50.1% | MCF7 breast 24.5% | HCT-116 colon 23.3% | HCC-2998 colon 64.2% | KM12 colon 32.9%

COc1cc(Cc2cc(OC)c(O)c(OC)c2)cc(OC)c1O
active: MDA-MB-435 melanoma 2.4%
inactive: T-47D breast 109% | BT-549 breast 87.8% | SW-620 colon 41.4% | MCF7 breast 68.1% | HCT-116 colon 85.6% | HCC-2998 colon 73.5% | KM12 colon 55.7%

COc1ccc(C/C(C)=C(\c2ccc(O)cc2)c2ccc(OCCN3CCCCC3)cc2)cc1
inactive: T-47D breast 53.8% | BT-549 breast 88.3% | MDA-MB-435 melanoma 82.1% | SW-620 colon 91.6% | MCF7 breast 35.2% | HCT-116 colon 46.5% | HCC-2998 colon 80.8% | KM12 colon 91.1%

COC(=O)[C@@]1(C)CC[C@]2(C)CC[C@]3(C)C4=CC=C5C(=CC(=O)C(O)=C5C)[C@]4(C)[C@@H](O)C[C@@]3(C)[C@@H]2C1
inactive: BT-549 breast 35.5% | MDA-MB-435 melanoma 15.9% | MCF7 breast 17.6% | HCC-2998 colon 37.7% | KM12 colon 77.6%
active: T-47D breast -13.7% | SW-620 colon -10.4% | HCT-116 colon 0.149%

CN(C)C1CN(C(=O)c2cc(-c3ccc4ncnc(N5CCc6cc(F)c(Cl)cc65)c4c3)cnc2N)C1
active: T-47D breast 4.73% | BT-549 breast -12.8% | MDA-MB-435 melanoma 9.39% | MCF7 breast 5.85%
inactive: SW-620 colon 19.1% | HCT-116 colon 10.6% | HCC-2998 colon 15.3% | KM12 colon 18.2%

O=C(Nc1cccnc1Nc1ccccc1)c1cn(Cc2cccc(Oc3ccccc3)c2)nn1
active: MDA-MB-435 melanoma -19.3%
inactive: T-47D breast 71.3% | BT-549 breast 66.2% | SW-620 colon 42.4% | MCF7 breast 23.5% | HCT-116 colon 33.1% | HCC-2998 colon 90.1% | KM12 colon 35%

O=C(O)CC(C(=O)O)/C(=C\c1ccccc1)c1ccccc1 (configuration not stated)
inactive: T-47D breast 93.1% | BT-549 breast 122% | MDA-MB-435 melanoma 115% | SW-620 colon 103% | MCF7 breast 94.7% | HCT-116 colon 119% | HCC-2998 colon 108% | KM12 colon 108%

O=C1Nc2ccccc2/C1=N/N1C(=O)CN(CCCl)C1=O
inactive: T-47D breast 102% | BT-549 breast 111% | MDA-MB-435 melanoma 98.9% | SW-620 colon 95.1% | MCF7 breast 93.8% | HCT-116 colon 98.6% | HCC-2998 colon 104% | KM12 colon 113%

Cc1c2cnccc2c(C)c2c1c1cc(CO)ccc1n2C
active: T-47D breast -21.2% | BT-549 breast -61.6% | MDA-MB-435 melanoma -81.2% | SW-620 colon 2.39% | MCF7 breast -13.9% | HCT-116 colon -7.64% | HCC-2998 colon -65.4% | KM12 colon 1.94%

CC(C)(C)c1ccc(S(=O)(=O)Oc2ccc(-c3sc4cc(OS(=O)(=O)c5ccc(C(C)(C)C)cc5)ccc4c3C(=O)c3ccc(OCCN4CCCCC4)cc3)cc2)cc1
inactive: T-47D breast 79.1% | BT-549 breast 97.7% | MDA-MB-435 melanoma 100% | SW-620 colon 101% | MCF7 breast 96.8% | HCT-116 colon 91.6% | HCC-2998 colon 98.1% | KM12 colon 95.5%

O=C1O[C@@H](c2ccccc2Cl)[C@@H]2c3cc4c(cc3CCN12)OCO4
inactive: T-47D breast 69.9% | BT-549 breast 101% | MDA-MB-435 melanoma 105% | SW-620 colon 97.2% | MCF7 breast 103% | HCT-116 colon 94.9% | HCC-2998 colon 106% | KM12 colon 97.8%
